Source: PubChem BioAssay (Tox21)
Results filed as inconclusive are left out. Unmarked numbers belong to inactive results. Active and inactive are the calls of the source. The call rests on the fitted dose curve; in most records, active means well fitted activation curve with a large enough effect in the repeat runs; inconclusive means weak or mixed curves; inactive means flat fitted curve, though single readings scatter.

Test: A CellTox Green Cytotoxicity Assay to monitor cytotoxicity in HEK293 cells - 16 hour (AID 1224888); further: nearly all actives have a fitted effect of over 35% in size
Settings: CellTox Green fluorescence; series mostly up to 76.8 µM; activity change: at the top concentration
From the text: National Center for Advancing Translational Sciences [NCATS]
NIH Chemical Genomics Center [NCGC]
U.S. Environmental Protection Agency [EPA]
National Institutes of Environmental Health Sciences [NIEHS]
National Toxicology Program [NTP]
Cell-based models are critical for drug discovery. Determining the natural cytotoxic effects resulting from test compounds is an essential research activity. A CellTox Green Cytotoxicity Assay to monitor cytotoxicity in real time of continues cell culture during 40 hours of the compound treatment was used to screen Tox21 10K library compounds in Hek293 cells. CellTox Green Cytotoxicity Assay is a nonlytic, homogeneous, biofluorescent method to measure cytotoxicity in cell culture after experimental manipulation. The assay system uses a proprietary asymmetric cyanine dye that is excluded from viable cells but preferentially stains the dead cell's DNA. […] Viable cells produce no appreciable increases in fluorescence. Therefore, the fluorescence signal produced by the binding interaction with dead cell DNA is proportional to cytotoxicity.
The mixture of Hek293 cell suspension and reagents were dispensed at 600cells/6 ul/well in 1536-well tissue culture treated black solid bottom plates using a Multidrop dispenser. After the assay plates were incubated at a 37 C/5% CO2 incubator for 5 hours, 23 nL of compounds dissolved in DMSO, positive and negative controls was transferred to the assay plate by a pintool work station. The plates were incubated at 37 C for 40 hours. The fluorescence intensity were measured at 0h, 8h, 16h, 24h, 32h and 40h time points using ViewLux plate reader during compound treatment.
On the % scale 0 is the no-effect control and ±100 the full control effect; potency means the concentration at half of the fitted maximal effect.

| Compound | activity change | Potency |
| --- | --- | --- |
| CCC(C(N)=O)N1CCCC1=O (stereo not given) | 1.05% [at 35.3 µM, hits give high values] |  |
| Cn1c(N)nc2c3cccnc3ccc21 | -11.8% |  |
| BrCCc1ccccc1 | -5.55% |  |
| CCC(C)(C#N)N=NC(C)(C#N)CC (stereo not given) | -15.6% |  |
| ClCOCCl | -4.61% |  |
| CCC1(CC)C(=O)C=CNC1=O | -9.54% [at 35.3 µM, hits give high values] |  |
| CCCC(C)(COC(N)=O)COC(N)=O | -4.44% |  |
| NNCc1ccccc1 | 5.85% |  |
| C[N+]1(C)CCCCC1 | -11.3% |  |
| CCNP(=S)(OC)O/C(C)=C/C(=O)OC(C)C (stereo not given) | -4.06% |  |
| CCCC(C)C1(CC)C(=O)N=C(S)NC1=O (stereo not given) | -11% [at 35.3 µM, hits give high values] |  |
| O=[N+]([O-])c1cccc(CCl)c1 | 14.7% |  |
| O=c1[nH]c2ccccc2n1C1CCNCC1 | -0.992% [at 35.3 µM, hits give high values] |  |
| CCCN1CCC[C@@H]2Cc3nc(N)ncc3C[C@H]21 |  | 19 µM (active) |
| CC(C)(C)C(=O)Cl | -13.9% |  |
| COc1ccc(CN2CCNCC2)c(OC)c1OC | 3.86% [at 35.3 µM, hits give high values] |  |
| CCC1(c2cccc(O)c2)CCCCN(C)C1 (stereo not given) | 15.9% [at 35.3 µM, hits give high values] |  |
| Cc1ccc(S(=O)(=O)N[C@@H](CCCCN)C(=O)CCl)cc1 | 0.394% [at 35.3 µM, hits give high values] |  |
| CC(=O)CN(CC(C)=O)N=O | 3.45% |  |
| CC#Cc1cc(C)nc(Nc2ccccc2)n1 | -4.89% |  |

| Compound | activity change | Potency |
| --- | --- | --- |
| COC(=O)c1ccc(CBr)cc1 | 2.5% |  |
| C#CCOC(=O)/C=C(C)/C=C/CC(C)CCCC(C)C (stereo not given) | -4.43% |  |
| C=CC(=O)OCCN(C)C | -2.38% |  |
| Clc1nc(Cl)nc(Nc2ccccc2Cl)n1 | 2.54% |  |
| [P]#[In] | -5.58% |  |
| COC(=O)c1ccccc1CS(=O)(=O)NC(=O)Nc1nc(OC)cc(OC)n1 | 0.374% |  |
| COc1cccc(C=O)c1 | -4.73% |  |
| CCCCOC(C)=O | 10.3% |  |
| CC(Cl)(Cl)Cl | 23.4% |  |
| O=c1[nH]c2ccccc2o1 | 3.97% |  |
| CC(O)CCl (stereo not given) | 2.21% |  |
| CCSC(=O)Cl | -4.58% |  |
| CCc1cc(OC)c(C[C@H](C)N)cc1OC | 5.82% |  |
| CCN(CC)CCOC(=O)C(O)(c1ccccc1)c1ccccc1 | -0.629% [at 35.3 µM, hits give high values] |  |
| CS(=O)(=O)Cl | -4.74% |  |
| NCCOS(=O)(=O)O | 2.67% |  |
| Cc1ccc(-c2nc3ccc(C)cn3c2CC(=O)N(C)C)cc1 | -0.0582% [at 35.3 µM, hits give high values] |  |
| C1CN2CCC1CC2 | -0.44% [at 35.3 µM, hits give high values] |  |
| C=CCC1(C(C)CC)C(=O)NC(=O)NC1=O (stereo not given) | -2.92% [at 35.3 µM, hits give high values] |  |
| COP(=O)(O)OC | -18.6% |  |
